This note sets out measurements from the supplement of paper PMC8975748.

Molecules are shown by their SMILES. Structures can show the parent of a compound that is named as a salt.

This assay has as its system Saccharomyces cerevisiae BY4741 SeMeCo community. In words: z-score of subpopulation abundance vs DMSO median, subpopulation auxotrophic for LUM; higher = larger share of this subpopulation than in DMSO controls. Particulars: 10 µM; 24 h; SM minimal medium; subpopulation (auxotrophy): LUM. As to the method: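 Fluorescent four-plasmid SeMeCo (self-establishing metabolically cooperating S. cerevisiae BY4741 community; plasmids pH-mRuby2, pL-mWasabi, pU-eCFP, pM-TagRFP657) was grown 24 h in minimal SM medium with each Selleck FDA-approved drug at 10 µM in 384-well plates. Cells were fixed and imaged by high-content confocal microscopy. For each auxotrophic subpopulation (and the prototroph), a z-score gives the deviation from the DMSO vehicle-control population median.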
Consider `CN[C@@H]1[C@@H](O)[C@@H](O[C@@H]2[C@@H](O)[C@H](O[C@H]3O[C@H](CN)CC[C@H]3N)[C@@H](N)C[C@H]2N)OC[C@]1(C)O.CN[C@@H]1[C@@H](O)[C@@H](O[C@@H]2[C@@H](O)[C@H](O[C@H]3O[C@H]([C@@H](C)N)CC[C@H]3N)[C@@H](N)C[C@H]2N)OC[C@]1(C)O.CN[C@@H]1[C@@H](O)[C@@H](O[C@@H]2[C@@H](O)[C@H](O[C@H]3O[C@H]([C@@H](C)NC)CC[C@H]3N)[C@@H](N)C[C@H]2N)OC[C@]1(C)O` [Gentamicin Sulfate], for which the “z-score of subpopulation abundance” value was -0.47.

Consider `C[N+](C)(C)CCCCCCCCCC[N+](C)(C)C` [Decamethonium Bromide], for which the “z-score of subpopulation abundance” value stood at 0.08.

In the case of `CN[C@@H]1[C@@H](O)[C@@H](O[C@@H]2[C@@H](O)[C@H](O[C@H]3O[C@H]([C@@H](C)O)[C@@H](O)[C@H](O)[C@H]3N)[C@@H](N)C[C@H]2N)OC[C@]1(C)O` [Geneticin (G418 Sulfate)], the “z-score of subpopulation abundance” value was -0.36.

As for `CN(C)C(=O)Oc1cccc([N+](C)(C)C)c1` [Neostigmine Bromide], the “z-score of subpopulation abundance” value was found to be 0.02.

As for `CN(C)[C@@H]1C(=O)C(C(N)=O)=C(O)[C@@]2(O)C(=O)C3=C(O)c4c(O)cccc4[C@@](C)(O)[C@H]3[C@H](O)[C@@H]12` [Oxytetracycline Dihydrate], the “z-score of subpopulation abundance” value turned out to be 0.01.

Consider `O=C(O[C@H]1C[C@H]2CC[C@@H](C1)[N+]21CCCC1)C(O)(c1ccccc1)c1ccccc1` [Trospium chloride], for which the “z-score of subpopulation abundance” value was -0.13.

On to `CC(=O)OCC1=C(C(=O)O)N2C(=O)C(N)C2SC1` (stereo not given) [7-Aminocephalosporanic acid], for which the “z-score of subpopulation abundance” value is -0.51.

For `COc1ccc2c3c([nH]c2c1)C(C)=NCC3` [Harmaline], the “z-score of subpopulation abundance” value was -4.96.

Consider `NC(=O)CN1CCCC1=O` [Piracetam], for which the “z-score of subpopulation abundance” value was 2.09.

Take `CN1[C@@H]2C[C@@H](OC(=O)[C@H](CO)c3ccccc3)C[C@H]1[C@@H]1O[C@@H]12` [Scopolamine HBr trihydrate]: the “z-score of subpopulation abundance” value is -0.33.

With `CC1(C)SC2C(N)C(=O)N2C1C(=O)O` (stereo not given) [6-Aminopenicillanic acid], the “z-score of subpopulation abundance” value was -0.93.

Turning to `CCCCCCCCCCCCCCCC[n+]1ccccc1` [Cetylpyridinium Chloride], the “z-score of subpopulation abundance” value was 7.62.

Regarding `C[N+]12CCC(CC1)C(OC(=O)C(O)(c1ccccc1)c1ccccc1)C2` (stereo not given) [Clidinium Bromide], the “z-score of subpopulation abundance” value was -0.9.

For the compound `O=c1[nH]c2ccccc2n1CCCN1CCC(n2c(=O)[nH]c3cc(Cl)ccc32)CC1` [Domperidone], the “z-score of subpopulation abundance” value is -0.33.

As for `COc1ccc2c(c1)[C@]13CCCC[C@@H]1[C@H](C2)N(C)CC3` [Dextromethorphan hydrobromide hydrate], the “z-score of subpopulation abundance” value is -0.51.

Regarding `C#C[C@]1(O)C=C[C@H]2[C@@H]3CCC4=CC(=O)CC[C@@H]4[C@H]3CC[C@@]21CC` [Gestodene], the “z-score of subpopulation abundance” value was 0.24.

Regarding `O=c1cccc2n1C[C@@H]1CNC[C@H]2C1` [Cytisine], the “z-score of subpopulation abundance” value was -0.47.

For the compound `COC(=O)C1=CCCN(C)C1` [Arecoline HBr], the “z-score of subpopulation abundance” value came to 0.07.

Take `CC[C@H]1[C@@H]2C[C@H]3[C@@H]4N(C)c5ccccc5[C@]45C[C@@H]([C@@H]2[C@H]5O)N3[C@@H]1O` [Ajmaline]: the “z-score of subpopulation abundance” value is -0.35.

On to `C[C@@H]1CC[C@H]2[C@@H](C)C(=O)O[C@@H]3O[C@@]4(C)CC[C@@H]1[C@]32OO4` [Artemisinin], for which the “z-score of subpopulation abundance” value is -0.97.

For `C[C@@H]1O[C@@H](O[C@H]2C[C@@H](O)[C@]3(CO)[C@H]4[C@H](O)C[C@]5(C)[C@@H](C6=CC(=O)OC6)CC[C@]5(O)[C@@H]4CC[C@]3(O)C2)[C@H](O)[C@H](O)[C@H]1O` [Ouabain], the “z-score of subpopulation abundance” value is -0.83.

For `CN1[C@@H]2C[C@@H](OC(=O)[C@H](CO)c3ccccc3)C[C@H]1[C@@H]1O[C@@H]12` [Scopolamine HBr], the “z-score of subpopulation abundance” value is -0.9.

Consider `C=CCN1C[C@H](C(=O)N(CCCN(C)C)C(=O)NCC)C[C@@H]2c3cccc4[nH]cc(c34)C[C@H]21` [Cabergoline], for which the “z-score of subpopulation abundance” value worked out at 0.18.

Turning to `O=C(O[C@H]1C[N+]2(CCCOc3ccccc3)CCC1CC2)C(O)(c1cccs1)c1cccs1` [Aclidinium Bromide], the “z-score of subpopulation abundance” value was -0.16.

For `COc1cc2c(cc1OC)C1CC(=O)C(CC(C)C)CN1CC2` (stereo not given) [Tetrabenazine (Xenazine)], the “z-score of subpopulation abundance” value came out at 0.67.

In the case of `CCCN1C[C@H](CSC)C[C@@H]2c3cccc4[nH]cc(c34)C[C@H]21` [Pergolide Mesylate], the “z-score of subpopulation abundance” value is -0.65.

As for `CCOC(=O)Nc1ccc(NCc2ccc(F)cc2)cc1N` [Retigabine], the “z-score of subpopulation abundance” value was -0.25.

On to `CN1C(=O)COc2c(C(=O)NC3CN4CCC3CC4)cc(Cl)cc21` (stereo not given) [Azasetron HCl], for which the “z-score of subpopulation abundance” value was -0.38.

On to `CC(=O)O[C@H]1C[C@@H]2CC[C@@H]3[C@H](CC[C@@]4(C)[C@H]3C[C@H]([N+]3(C)CCCCC3)[C@@H]4OC(C)=O)[C@@]2(C)C[C@@H]1[N+]1(C)CCCCC1` [Pancuronium dibromide], for which the “z-score of subpopulation abundance” value was -0.96.

`CC[C@@H](C(N)=O)N1CCCC1=O` [Levetiracetam]: the “z-score of subpopulation abundance” value was -0.55.

On to `CC(C)(O)C(Cl)(Cl)Cl` [Chlorobutanol], for which the “z-score of subpopulation abundance” value stood at 0.26.

Regarding `C[N+]1(C)[C@@H]2C[C@@H](OC(=O)[C@H](CO)c3ccccc3)C[C@H]1[C@@H]1O[C@@H]12` [Methscopolamine], the “z-score of subpopulation abundance” value is 0.43.

For the compound `O=[N+]([O-])C(Br)(CO)CO` [Bronopol], the “z-score of subpopulation abundance” value is -0.07.

With `Nc1nc(N)nc(NC2CC2)n1` [Cyromazine], the “z-score of subpopulation abundance” value was determined as 0.89.

As for `CCN(C)C(=O)Oc1cccc([C@H](C)N(C)C)c1` [Rivastigmine Tartrate], the “z-score of subpopulation abundance” value is -0.01.

As to `CCN(CC)CCOC(=O)C(O)(c1ccccc1)c1ccccc1` [Benactyzine hydrochloride], the “z-score of subpopulation abundance” value was -0.06.

For the compound `CC[C@H]1CN2CC[C@]3(C(=O)Nc4ccccc43)[C@@H]2C[C@@H]1/C(=C\OC)C(=O)OC` [Rhynchophylline], the “z-score of subpopulation abundance” value was -0.36.

For the compound `CN(C)[C@@H]1C(=O)C(C(N)=O)=C(O)[C@@]2(O)C(=O)C3=C(O)c4c(O)ccc(Cl)c4[C@@](C)(O)[C@H]3C[C@@H]12` [Chlortetracycline HCl], the “z-score of subpopulation abundance” value is -0.67.

Regarding `C[CH2][Hg][S]c1ccccc1C(=O)[O-].[Na+]` [Thimerosal], the “z-score of subpopulation abundance” value amounted to 21.

On to `CCC1=C[C@H]2CN3CCc4c([nH]c5ccccc45)[C@](C(=O)OC)(C2)[C@H]13` [Catharanthine], for which the “z-score of subpopulation abundance” value was -0.3.
